Test results taken from the supplement of paper PMC6555819.

Columns and labels:
Experiment in all cases: PBM binding z-score (relative to random genomic background probes); higher = stronger binding; sequences stand for … in GC…GCGATTGACAGCGTAGAATGAAGG
[1] = system: FXR:RXRa (NR concentration 270 nM, RXRa partner concentration 90 nM)
Procedure, shortened: (§1)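 Binding z-scores were set against random background probes. The data came from custom Agilent 4×180K protein-binding microarrays carrying double-stranded probes with 34-nt variable regions, incubated 1 h with ligand-free nuclear receptor dimers. Partner-specific antibodies detected binding, and scanned fluorescence was regression-normalized.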

[2] = system: LXRa:RXRa (NR concentration 270 nM, RXRa partner concentration 90 nM)
Procedure, shortened: as §1

[3] = system: LXRa homodimer (NR concentration 270 nM)
Procedure, shortened: as §1

[4] = system: LXRb:RXRa (NR concentration 270 nM, RXRa partner concentration 90 nM)
Procedure, shortened: as §1

[5] = system: LXRb homodimer (NR concentration 270 nM)
Procedure, shortened: as §1

[6] = system: PPARa:RXRa (NR concentration 270 nM, RXRa partner concentration 90 nM)
Procedure, shortened: as §1

[7] = system: PPARg:RXRa (NR concentration 180 nM, RXRa partner concentration 90 nM)
Procedure, shortened: as §1

[8] = system: PPARg:RXRa 270nM:90nM, anti-RXR (NR concentration 270 nM, RXRa partner concentration 90 nM)
Procedure, shortened: as §1

[9] = system: PPARg:RXRa 30nM:10nM, anti-RXR (NR concentration 30 nM, RXRa partner concentration 10 nM)
Procedure, shortened: as §1

[10] = system: PPARg:RXRa 90nM:30nM, anti-RXR (NR concentration 90 nM, RXRa partner concentration 30 nM)
Procedure, shortened: as §1

Sequence | PBM binding z-score [1] | PBM binding z-score [2] | PBM binding z-score [3] | PBM binding z-score [4] | PBM binding z-score [5] | PBM binding z-score [6] | PBM binding z-score [7] | PBM binding z-score [8] | PBM binding z-score [9] | PBM binding z-score [10]
GCATATAGGTAATACAAGCTGAAAGTCCGATTGT | -0.216 | -0.314 | -0.237 | -0.399 | -0.434 | 0.493 | 0.856 | 0.592 | 0.14 | 0.385
CGAACTAGGTCAGAACAGCACAGTGAAGGATGAT | 0.904 | 0.613 | -0.229 | 0.425 | -0.2 | 3.25 | 5.34 | 4.59 | 1.73 | 3.54
ACTCGGAGGACAAAGATCAGAGCTACGCCAGTGA | -0.308 | -0.42 | -0.56 | -0.616 | -0.443 | 0.399 | 1.61 | 2.24 | 0.508 | 1.43
GATACAGGGTCAGCTAGATGCCAGAGTATGGAAA | 5.08 | 2.66 | -0.125 | 2.53 | -0.514 | 4.79 | 4.08 | 3.48 | 0.884 | 2.4
ATCTCTAGGTAACAAGTTCAGTGAAAGAGAGGAC | 0.883 | 1.09 | 0.507 | 0.886 | 1.21 | 1.82 | 1.52 | 1.92 | 0.986 | 1.73
AGAATGAGGTTAAGATCGGGGAAACAGAATACAT | 2.13 | 4.69 | -0.244 | 2.3 | 0.08 | 3.65 | 2.06 | 2.53 | 0.954 | 1.75
CGCCCAAGGTCATAGGAGGTCAGTGAAGACAGAT | 7.29 | 7.31 | 4.78 | 6.09 | 0.731 | 5.8 | 5.24 | 5.41 | 2.05 | 4.11
TCTAGTTGGTCACCGAGGTCACACACGACGGGTA | 3.85 | 3.58 | 2.2 | 3.85 | 1.18 | 4.41 | 3.75 | 4 | 3.5 | 3.89
TCTATTAGTTGAGGGGCAACCGACGAGTCCGTTT | 0.999 | 0.876 | 0.028 | 1.41 | 0.923 | 1.18 | 0.143 | 1.75 | 3.58 | 2.71
CCGAGTAGGTTATGGAGCATTCAGGCAACGGTGA | 0.0328 | 0.259 | 0.125 | 0.219 | -0.185 | 1.01 | 1.36 | 2.08 | 0.32 | 1.46
AGTCAAAGTTCATCTATGTAACGTAAGATATGCT | 6.5 | 5.79 | 5.16 | 3.59 | 1.69 | 4.44 | 6.21 | 5.9 | 3.03 | 5.29
TCTGCTAGGTCAACGATGGTCGGCTAATCTGCTA | 3.06 | 2.14 | -0.28 | 1.11 | -0.00978 | 2.9 | 2.1 | 3.01 | 1.81 | 2.42
TCTAGTTGGTCCCGGAGGTCACACACGACGGGTA | 2.88 | 2.9 | 2.37 | 3.18 | 0.951 | 3.55 | 1.68 | 2.9 | 3.06 | 3.11
TCAATTAGTTGAAGGGCAACCGACGAGTCCGTTT | 0.718 | 0.5 | 0.203 | 0.456 | -0.169 | 0.684 | 0.142 | 2.03 | 3.38 | 2.61
CCTCGGTGGACAGAAGGTCAGAGCTGTCCGCTTT | 1.33 | 1.62 | -0.089 | 0.847 | -0.688 | 1.75 | 0.418 | 2.42 | -0.194 | 1.62
ATATGTAGGTTATCGGGTCATTGAGTTTGCGCAT | 3.15 | 3.21 | 1.69 | 2.94 | 1.33 | 4.75 | 7.4 | 6.33 | 3.44 | 5.94
CCTAGCAGGCCAATCTGGGTCACTCATGGCTTGA | 0.761 | 0.933 | -0.409 | 0.376 | -1.09 | 2.62 | 1.75 | 1.93 | 0.0126 | 0.944
AGACCGAGGGCACGCTGAGTTGATAGCAGAGTAG | 0.748 | 0.67 | -0.437 | 0.0788 | -0.999 | 1.56 | 0.962 | 0.775 | -0.337 | 0.0427
CCTACTTGGTCAAGGTCACACACGCTATAGGTAC | 4.25 | 4.24 | 2.32 | 4.05 | 1.7 | 4.33 | 3.75 | 3.87 | 1.38 | 2.72
TTACCGAGGTGAGCTGAGGTCGTTGATCCAACTC | 1.71 | 1.73 | -0.575 | 1.16 | -0.881 | 2.03 | 0.345 | 0.915 | -0.318 | 0.221
ACTAGCAGGCCAAGGGGCACTCAAGATTAGTCCG | -0.336 | -0.192 | -0.413 | 0.0457 | -0.63 | 1.63 | 4.11 | 4.46 | 2.5 | 4.64
TAGCATAGGTCATTCAGGGGCCAGTATAGAAAGC | 6.82 | 5.38 | 1.82 | 4.56 | 1.73 | 5.15 | 3.49 | 4.27 | 1.5 | 3.18
CAAACTAGGTCACGAAAGCTCAAAGTCGAATGAC | 4.45 | 3.66 | 0.551 | 2.56 | 0.287 | 5.46 | 9.27 | 7.24 | 5.74 | 7.12
GCAGACAGGTGAAACGCAGGTTACTCAGGGTGGC | -0.0153 | 0.86 | -0.533 | 0.216 | -0.875 | 1.06 | 0.535 | 0.0459 | -0.6 | -0.266
AACTCTAGGTAAGACTCAGTTCAGTGAAGAACGC | -0.314 | -0.0738 | 0.141 | -0.191 | -0.311 | 0.00216 | 0.00417 | -0.304 | -0.237 | -0.258

Sequence | PBM binding z-score [1] | PBM binding z-score [2] | PBM binding z-score [3] | PBM binding z-score [4] | PBM binding z-score [5] | PBM binding z-score [6] | PBM binding z-score [7] | PBM binding z-score [8] | PBM binding z-score [9] | PBM binding z-score [10]
GCTATCAGTTGAAAGGGCAACCGAATGATTCTCG | 0.0237 | 0.591 | 0.000257 | 0.46 | -0.626 | 1.99 | 1.65 | 2.77 | 1.35 | 2.69
AGTAGCAGGCCAAGTTTGGGTCACTCAAACAAAG | 0.202 | -0.31 | -0.37 | 0.549 | -0.802 | 1.47 | -0.0669 | 0.42 | -0.474 | -0.201
CGAACTAGGTCATCCAGCACAGTGAATACATTGA | 4.05 | 2.64 | 0.684 | 2.07 | 0.124 | 4.78 | 7.47 | 6.28 | 3.93 | 5.81
TCTCGTAGATCAACAGGAGGTTAAGAAAGATCGA | 0.345 | 1.09 | -0.171 | 1 | -0.667 | 1.13 | -0.29 | 1.7 | 2.94 | 2.36
CCTCGGCGGACAGAAGGTCAGAGCTGTCCGCTTT | 1.18 | 1.29 | -0.126 | 0.771 | -1.09 | 1.64 | -0.606 | 0.898 | -0.662 | -0.0722
GCAGACTGGTGAAACGCAGGTAACTCAGGGTGGC | -0.987 | -0.932 | -0.841 | -1.19 | -1.45 | -1.12 | -0.00355 | -0.98 | -0.852 | -1.12
TCTGCTAGGTCACCGATGGTCAGCTAATCTGCTA | 3.75 | 3.3 | -0.47 | 2.07 | -0.343 | 3.82 | 3.64 | 4.04 | 2.09 | 3.11
GCTAGGTGGTCAGTAAAAGGTCACACACCGGTCG | 3.63 | 4.57 | 4.44 | 4.2 | 0.699 | 4.56 | 2.78 | 4.14 | 1.72 | 3.51
CCGACTGGGCCAAGGTTACCATAACGCACAGCCA | 0.00014 | 0.358 | -0.181 | 0.279 | -1.2 | 1.01 | 1.97 | 2.37 | 0.199 | 1.39
ACTATTAGATGACTTAGGGCAACCGATACGACGC | 0.344 | 0.353 | 0.702 | 0.165 | 1.14 | 0.0577 | 1.25 | 0.22 | 0.441 | 0.295
TCTGCTAGGTCAACCATGGTCAGCTAATCTGCTA | 4.32 | 3.21 | -0.0391 | 2.21 | 0.102 | 3.52 | 2.98 | 3.44 | 2.15 | 2.95
AGATTGAGGTTATACGTAGATCAGGGAAGAAAGT | 1.82 | 1.79 | 0.26 | 1.37 | 0.202 | 2.91 | 1.21 | 1.56 | 0.644 | 1.05
GCTAGTAGTTGAAAGGGCAACCGAATGATTCTCG | 0.181 | 0.507 | 0.0629 | 0.605 | -0.496 | 2.52 | 4.19 | 5.71 | 4.3 | 5.8
ATATGTAGGTTAGCGGGTCATTCAGTTTGCGCAT | 2.01 | 2.27 | 0.947 | 2.45 | 0.826 | 4.33 | 6.81 | 5.6 | 3.1 | 5.16
TAGCCTAGGTCAGATCGGGCCAGTACACGCTATA | 2.56 | 1.36 | -0.186 | 0.718 | -0.385 | 1.82 | 0.74 | 0.997 | -0.169 | -0.0312
GGATCGAGGGCAAAGTTGATAGCATCTGTCGACG | 1.65 | 1.21 | -0.00761 | 0.937 | -0.138 | 4.37 | 7.25 | 7.18 | 5.86 | 8.27
CCTACTAGGCCAAAAAGGTCATTGATGCCGATAA | 3.79 | 4.67 | 3.6 | 4.54 | 0.985 | 4.84 | 3.56 | 4.24 | 1.54 | 3.67
CCTTACGGGTCACTGATAGGTTATAGCATTTGGA | 5.04 | 4.27 | 0.473 | 3.53 | 0.0559 | 5 | 4.57 | 4.4 | 1.47 | 3.36
TCTAGTTGGACACGGAGGTCACACACGACGGGTA | 2.81 | 2.85 | 2.1 | 2.85 | 0.421 | 3.68 | 2.46 | 3.05 | 3.26 | 2.88
CCTACTGGCCCAAAAAGGTCATTGATGCCGATAA | 3.63 | 4.47 | 3.88 | 4.4 | 1.04 | 4.74 | 1.35 | 2.89 | 0.585 | 1.93
CGAACTAGGTAAGAACAGGACAGTGAAGGATGAT | -0.196 | -0.204 | -0.208 | -0.602 | -0.626 | 0.502 | 0.928 | 0.462 | 0.267 | 0.273
GCGACTGGGGCATTAGCAGGTTACCATAACTTAA | -0.284 | 0.0464 | 0.0141 | 0.936 | -0.458 | 0.973 | 0.712 | 0.609 | -0.0543 | 0.0308
CATGCTAGGTCATGGTCAGCTAATCTACAGTATG | 3.66 | 3.18 | 0.549 | 1.79 | -0.0133 | 3.24 | 2.36 | 2.83 | 1 | 2.3
GCTTGCAGATCAAGGTTAAGAAAGACTAAGCTAA | -0.109 | 0.424 | -0.386 | 0.358 | -0.936 | 1.25 | 0.0724 | 0.872 | 0.0105 | 0.351
